Source: PubChem BioAssay (NCI)
The panel holds about 79,000 compounds, 15% with a hit somewhere; the sample as a whole holds those more often. Rule as the data show it: active = growth inhibition above about 70%; inactive = the rest.

Experiments:
[1] = NCI Yeast Anticancer Drug Screen. Data for the rad50 strain (AID 155);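 also: 0% = growth of vehicle-only cultures of the same strain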; details: S. cerevisiae rad50 strain growth inhibition; at 50.0 µM; active compounds read high
Procedure, shortened: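 Inhibition values express reduced yeast growth in compound-treated cultures relative to vehicle-treated controls.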

[2] = NCI Yeast Anticancer Drug Screen. Data for the mec2-1 strain (AID 157); details: S. cerevisiae mec2-1 strain, at 50.0 µM, active compounds read high
Procedure, shortened: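 Compounds were applied to mec2-1 yeast cells. Their growth was then compared with that of vehicle-treated cultures to give growth inhibition.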

[3] = NCI Yeast Anticancer Drug Screen. Data for the sgs1 mgt1 strain (AID 161);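 also: 0% = growth of cultures given vehicle only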; details: S. cerevisiae sgs1 mgt1 strain, at 50.0 µM, active compounds read high
Procedure, shortened: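 This yeast growth screen uses a strain with defined DNA-repair lesions; compound-treated growth is compared with vehicle-treated growth.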

[4] = NCI Yeast Anticancer Drug Screen. Data for the cln2 rad14 strain (AID 165);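 also: 0% = growth equal to vehicle treated cultures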; details: S. cerevisiae cln2 rad14 strain, at 50.0 µM, active compounds read high
Procedure, shortened: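 Strain: cln2 rad14 yeast, altered in cell cycle control and DNA damage repair. Read-out: growth inhibition vs vehicle.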

[5] = NCI Yeast Anticancer Drug Screen. Data for the bub3 strain (AID 167); details: S. cerevisiae bub3 mutant strain, at 50.0 µM, active compounds read high
Procedure, shortened: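 Steps: expose the mutant yeast strain to compound; grow alongside vehicle-treated cultures; measure growth; express inhibition against the vehicle cultures.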

[6] = NCI Yeast Anticancer Drug Screen. Data for the mlh1 rad18 strain (AID 175); details: S. cerevisiae mlh1 rad18 strain growth inhibition; at 50.0 µM; active compounds read high
Procedure, shortened: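 A repair-deficient yeast strain is exposed to test compound, and growth is scored relative to vehicle-treated controls.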

Measured: growth inhibition

COc1ccc(CC(NC(=O)OCc2ccccc2)C(=O)O)cc1 (stereo unspecified)
inactive: [1] 1.15% | [2] 4.15% | [3] 2.7% | [4] -52.1% | [5] 18.7% | [6] 6.6%

CCOC(=O)C1=C(O)C(=O)c2ccoc2C1=O
inactive: [1] -52.9% | [2] -35.2% | [3] -58% | [4] -7.15% | [5] -32.5% | [6] -32%

CC(O)COc1ccc(OCc2ccccc2)cc1 (stereo unspecified)
inactive: [1] 26.6% | [2] 34.6% | [3] 49.9% | [4] 10.2% | [5] 46.5% | [6] 33.9%

CCCC(C)C1CCC(=O)CC1 (stereo unspecified)
inactive: [1] 5.85% | [2] 0.3% | [3] 0.75% | [4] -4.3% | [5] 1.95% | [6] -0.2%

Nc1ncc2ncn(CCO)c2n1
inactive: [1] -22.1% | [2] -15.4% | [3] 23.1% | [4] 1.95% | [5] -6.85% | [6] 3.7%

Cn1c(=Nc2ccc(Cl)cc2)sc2ccccc21
inactive: [1] -8.65% | [2] -31.2% | [3] -21.4% | [4] -36.9% | [5] 1.2% | [6] -21.9%

O=C(CC(=O)n1nc(-c2ccccc2)c(N=Nc2ccc([N+](=O)[O-])cc2)c1-c1ccccc1)Nc1ccc(Cl)cc1
inactive: [1] 35.6% | [2] 3.1% | [3] 52% | [4] 17.4% | [5] 53% | [6] 23.9%

c1cc2c([nH]1)CCCC2
inactive: [1] 12.5% | [2] 14.3% | [3] 2.45% | [4] 21.1% | [5] 23.6% | [6] 13.9%

C/C(N=NC(=S)N1CC(C)OC(C)C1)=C1\C=CC=CN1O (stereo unspecified)
inactive: [1] -7.3% | [2] -2.15% | [3] 11.8% | [4] 12.3% | [5] 13.8% | [6] 8.85%

CCCCCCCCCCC1SCC(=O)N1c1nncs1 (stereo unspecified)
inactive: [1] 13.2% | [2] 0.75% | [3] 16.6% | [4] 10.2% | [5] 4.2% | [6] 4.25%

CC12CCCC1C1CC=C3CC(SC4CCC5(C)C(=CCC6C7CCCC7(C)CCC65)C4)CCC3(C)C1CC2 (stereo unspecified)
inactive: [1] -2.05% | [2] -0.25% | [3] -21.5% | [4] -37.9% | [5] -17.6% | [6] -21.6%

CN(C)c1nc(S(C)(=O)=O)nc2nc(S(C)(=O)=O)[nH]c12
inactive: [1] 2.45% | [2] -19.1% | [3] -4% | [4] -47% | [5] 1.95% | [6] -17.6%

c1ccc2c(c1)CSc1ccccc1-2
inactive: [1] 9.8% | [2] -8.9% | [3] -6.4% | [4] -12.2% | [5] 7% | [6] -3.65%

CCNC(=O)CCN(C(=O)O)S(=O)(=O)c1ccc(NC(=O)c2ccccc2)cc1
inactive: [1] -23.2% | [2] -14.8% | [3] -2.55% | [4] 0.25% | [5] -8.7% | [6] -13.9%

CCOC(=O)C(N=Nc1ccc(S(N)(=O)=O)cc1)C(C)=O (stereo unspecified)
inactive: [1] -0.9% | [2] -15.1% | [3] -12.7% | [4] -4.25% | [5] -13.2% | [6] 16.1%

C1CCN(CCC2CCNCC2)C1
inactive: [1] 5.5% | [2] -19.4% | [3] -15.1% | [4] 13.5% | [5] -1% | [6] 3.8%

O=C(O)c1ccc2c(c1)S(=O)(=O)NC2=O
inactive: [1] 1.15% | [2] 10.2% | [3] 13% | [4] -26.1% | [5] 12.1% | [6] -8%

Nc1nc(CCC(=O)Nc2cccc(C(F)(F)F)c2)cc(-c2cccc3ccccc23)n1
inactive: [1] -15.2% | [2] 17.4% | [3] 29.1% | [4] 0.8% | [5] 23.1% | [6] 2.3%

COc1cc(CO)c(CC(=O)NCCCc2ccccc2)cc1OC
inactive: [1] 37.8% | [2] -44.5% | [3] -12.5% | [4] -2.85% | [5] -14.2% | [6] -47.5%

COc1ccc(C2c3cc4c(cc3OC(NNS(=O)(=O)c3ccc(C)cc3)C2C)OCO4)cc1 (stereo unspecified)
inactive: [1] -22.4% | [2] 12.9% | [3] 9.55% | [4] 4.4% | [5] -5.1% | [6] 34.2%

Cn1ncc2c(=S)[nH]c(=S)[nH]c21
inactive: [1] 19.4% | [2] -9.25% | [3] 2.5% | [4] 7.85% | [5] 2.3% | [6] 1.85%

CC(=O)CCc1cccc([N+](=O)[O-])c1
inactive: [1] -17.6% | [2] -5.1% | [3] -14.5% | [4] -6.85% | [5] -0.15% | [6] -7.25%

Cn1cc([N+](=O)[O-])cc1C(=O)Nc1cc(C(=O)Nc2ccc(S(=O)(=O)O)c3cc(S(=O)(=O)O)ccc23)n(C)c1
inactive: [1] 2.4% | [2] 21.4% | [3] 14.3% | [4] 17.4% | [5] 20.4% | [6] 11.7%

CC(C)=NNC(=O)COCC(=O)NN=C(C)C
inactive: [1] 0.25% | [2] -4.45% | [3] -1.35% | [4] -84.5% | [5] -22.9% | [6] 1.35%

OCc1c(CO)c(-c2ccc(Cl)cc2)n2c1CCC2
inactive: [1] 29.4% | [2] -15% | [3] 8.4% | [4] 29.2% | [5] -6.35% | [6] 34.5%

COC(=O)c1c2c(cc3c1CC1(C3)Cc3ccc4c(c3C1=O)CCC4)CCC2 (stereo unspecified)
inactive: [1] 12.5% | [2] 14.4% | [3] -7.35% | [4] -13.8% | [5] -21.1% | [6] -86%

COC(=O)C(=O)c1c(-c2cccnc2)[nH]c2ccccc12
inactive: [1] 7.3% | [2] -7.1% | [3] 1.05% | [4] -9.05% | [5] 13.2% | [6] 4%

O=C(NC(=O)C(F)(F)F)Nc1cccc(C(F)(F)F)c1
inactive: [1] 15.6% | [2] 1.1% | [3] -14.1% | [4] -4.85% | [5] -8.25% | [6] 2.9%

CC1CN(CCO)C(C)(C)C1 (stereo unspecified)
inactive: [1] 4.6% | [2] 17.8% | [3] -6.3% | [4] -12.8% | [5] -9.2% | [6] -17%

Cn1c2ccccc2c2ccc3c(c21)C(=O)NC3=O
inactive: [1] 15.6% | [2] 10.7% | [3] -7.75% | [4] -7.7% | [5] -21.9% | [6] 13.3%

CC(C)CC(O)C(C)C (stereo unspecified)
inactive: [1] -18.3% | [2] -15.8% | [3] 0.15% | [4] 31.3% | [5] -6.8% | [6] 1.35%

CCN(CC)CCOC(=O)COc1ccc(Cc2ccccc2)cc1
inactive: [1] 14.7% | [2] 3.55% | [3] 14.3% | [4] 15.6% | [5] -9.4% | [6] 11.3%

COC(=S)SCSC(=S)OC
inactive: [1] -12.2% | [2] -27.3% | [3] -2.5% | [4] -14.9% | [5] -6.45% | [6] -27.9%

CCOC(=O)c1c(C(=O)Nc2ccccc2)c(-c2ccccc2)n(NC(N)=O)c1C
inactive: [1] 5.25% | [2] 5.95% | [3] 0.5% | [4] -2.4% | [5] 0.85% | [6] 2.95%

CCOc1ccc(NC(=O)/C(Cc2nc3ccccc3[nH]c2=O)=N\O)cc1
inactive: [1] 21.9% | [2] -5.1% | [3] -15.9% | [4] 15.8% | [5] 4.1% | [6] -4.7%

CCNc1nc2c(N)ncnc2n1C1OC(CO)C(O)C1O (stereo unspecified)
inactive: [1] 12.8% | [2] -8.4% | [3] 6.45% | [4] -3.35% | [5] -0.1% | [6] -6.6%

CC(C)NC(=O)OCCN=c1c2ccccc2ccc2ccccc12
inactive: [1] 53.3% | [2] 49.8% | [3] 65.9% | [4] 22.7% | [5] 60.1% | [6] 38.9%

Nc1ccc(S(=O)(=O)Nc2cnc3c(Cl)cccc3n2)cc1
inactive: [1] -11% | [2] 4.2% | [3] 10.9% | [4] -39.5% | [5] 32.2% | [6] -0.6%

N#C/C(=N\NC(=O)c1cccc(C(=O)N/N=C(\C#N)c2ccccc2Cl)n1)c1ccccc1Cl
inactive: [1] -0.95% | [2] -10.9% | [3] -5.1% | [4] -14.6% | [5] -1.85% | [6] 4.2%

NS(=O)(=O)c1ccc(NC2=CC(=O)C(=O)c3ccccc32)cc1
inactive: [1] -6.4% | [2] -5.6% | [3] -21.4% | [4] 2.4% | [5] -7.55% | [6] -11.6%

CCCCCCCCC1C(CCCCCCCC(=O)OC)C2(Cl)C(Cl)=C(Cl)C1(Cl)C2(Cl)Cl (stereo unspecified)
inactive: [1] 25.6% | [2] -11.5% | [3] -1.05% | [4] 3.05% | [5] -1.2% | [6] 14.3%
